Laboratory results reported in PubChem BioAssay (NCI).
The panel holds about 83,000 compounds, 20% with a hit somewhere; the sample as a whole holds those more often.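 Negative percent growth values reflect cell death: -40 means 40% of the cells present at the start died, and -100 means all died.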 Calls of active or inactive are those of the source. Rule for the calls: active = growth percent below 10; inactive = the rest.

Tests used:
Test in all cases: NCI-60 one-dose screen, 48 h (100 = growth as untreated, 0 = no growth, -100 = all killed)
Settings in all cases: 10 µM unless noted
NCI-H23 lung = tested on: NCI-H23 lung
NCI-H226 lung = tested on: NCI-H226 lung
NCI-H322M lung = tested on: NCI-H322M lung
HOP-62 NSCLC = tested on: HOP-62 NSCLC
NCI-H460 lung = tested on: NCI-H460 lung
HOP-92 NSCLC = tested on: HOP-92 NSCLC
NCI-H522 lung = tested on: NCI-H522 lung
A549/ATCC NSCLC = tested on: A549/ATCC NSCLC
786-0 renal = tested on: 786-0 renal
COLO 205 colon = tested on: COLO 205 colon

Measured: growth

COc1ccc2[nH]cc(-c3nc(-c4c[nH]c5c(Cl)nccc45)cs3)c2c1
inactive: NCI-H23 lung 54.1% | NCI-H226 lung 40.3% | NCI-H322M lung 72.2% | HOP-62 NSCLC 61.2% | HOP-92 NSCLC 56.2% | NCI-H522 lung 25.8% | A549/ATCC NSCLC 28.6% | COLO 205 colon 42.2%
active: NCI-H460 lung -3.62% | 786-0 renal 9.87%

O=C1/C(=C/c2ccc(O)c(O)c2)COc2ccc(-c3ccccc3)cc21
inactive: NCI-H23 lung 35.8% | NCI-H226 lung 36.2% | NCI-H322M lung 54.8% | HOP-62 NSCLC 77.5% | NCI-H460 lung 13.7% | A549/ATCC NSCLC 31.8% | 786-0 renal 24.8%
active: HOP-92 NSCLC 1.73% | NCI-H522 lung -67.2% | COLO 205 colon 5.4%

O=C(Nc1cnc(Nc2ccc(N3CCOCC3)nc2)nc1Oc1ccc(C(F)(F)F)cc1)c1ccncc1
inactive: NCI-H23 lung 70% | NCI-H226 lung 92.8% | NCI-H322M lung 87.3% | HOP-62 NSCLC 93.1% | NCI-H460 lung 74.3% | HOP-92 NSCLC 94.1% | NCI-H522 lung 82.8% | A549/ATCC NSCLC 80.5% | 786-0 renal 96.8% | COLO 205 colon 99.8%

N#Cc1cccc(C2C3=C(COC3=O)N(CCO)c3cc4c(cc32)CCC4)c1 (stereo not given)
active: NCI-H460 lung 3.78% | NCI-H522 lung -3.91% | COLO 205 colon -26.1%
inactive: NCI-H23 lung 23.3% | NCI-H226 lung 28.4% | NCI-H322M lung 34.2% | HOP-62 NSCLC 26.3% | HOP-92 NSCLC 43% | A549/ATCC NSCLC 12.3% | 786-0 renal 24%

CC/C=C\C[C@H](O)C/C=C1/C(=O)C=C[C@@H]1C/C=C\CCCC(=O)O
inactive: NCI-H23 lung 79.9% | NCI-H226 lung 83.1% | NCI-H322M lung 85.6% | HOP-62 NSCLC 96.9% | NCI-H460 lung 64.8% | HOP-92 NSCLC 75.2% | A549/ATCC NSCLC 75.9% | 786-0 renal 68.5% | COLO 205 colon 65.4%
active: NCI-H522 lung -10.7%

Cc1ccc(CNc2c3ccccc3nc3ccccc23)cc1
active: NCI-H460 lung 8.75% | HOP-92 NSCLC 3.24% | COLO 205 colon 0.281%
inactive: NCI-H23 lung 29.3% | NCI-H226 lung 41.5% | NCI-H322M lung 39.7% | HOP-62 NSCLC 43.7% | NCI-H522 lung 49% | A549/ATCC NSCLC 26.1% | 786-0 renal 25.4%

O=C(/C=C/c1ccc(Oc2ccc(Br)cc2)cc1)c1ccc(Br)cc1
inactive: NCI-H23 lung 95.3% | NCI-H226 lung 103% | NCI-H322M lung 95.3% | HOP-62 NSCLC 99.9% | NCI-H460 lung 105% | HOP-92 NSCLC 91.6% | NCI-H522 lung 91.1% | A549/ATCC NSCLC 94.4% | 786-0 renal 101% | COLO 205 colon 113%

Fc1cc(Nc2ccc3c(OCCCN4CCOCC4)cccc3n2)ccc1Cl
inactive: NCI-H23 lung 61.1% | NCI-H226 lung 68.8% | NCI-H322M lung 45.3% | HOP-62 NSCLC 39.2% | NCI-H460 lung 21.1% | HOP-92 NSCLC 27.3% | A549/ATCC NSCLC 25.7%
active: NCI-H522 lung -15.5% | 786-0 renal 1.04% | COLO 205 colon -50.2%

COC(=O)/C=C1/SC(=Nc2ccc([N+](=O)[O-])cc2)N(CCc2c[nH]c3ccc(O)cc23)C1=O
inactive: NCI-H23 lung 64.9% | NCI-H226 lung 86.1% | NCI-H322M lung 87.5% | HOP-62 NSCLC 27.5% | NCI-H460 lung 17.4% | HOP-92 NSCLC 27.3% | NCI-H522 lung 57.4% | A549/ATCC NSCLC 69.3% | 786-0 renal 44.2% | COLO 205 colon 78.1%

C=C(c1ccc(OC)c(/C=C/C(=O)c2ccc3c(c2)OCO3)c1)c1cc(OC)c(OC)c(OC)c1
inactive: NCI-H23 lung 15.9% | NCI-H322M lung 35.1% | HOP-62 NSCLC 36% | HOP-92 NSCLC 12.7% | A549/ATCC NSCLC 27.3% | 786-0 renal 12.6%
active: NCI-H226 lung -40.4% | NCI-H460 lung 0.841% | NCI-H522 lung 5.55% | COLO 205 colon 5.33%

C/C(Cc1ccc(Cl)cc1)=C(\c1ccc(OCCCN(C)C)cc1)c1ccc(OC(=O)Cc2ccccc2)cc1
inactive: NCI-H23 lung 101% | NCI-H226 lung 110% | NCI-H322M lung 105% | HOP-62 NSCLC 92.2% | NCI-H460 lung 110% | HOP-92 NSCLC 101% | NCI-H522 lung 70.5% | A549/ATCC NSCLC 105% | 786-0 renal 104% | COLO 205 colon 112%

C=CN(C(=O)N1CCN(c2cc3c(cc2F)c(=O)c(C(=O)O)cn3C2CC2)CC1)c1nc(-c2ccc(OC)cc2)cs1
active: HOP-92 NSCLC -14.1%
inactive: NCI-H23 lung 12.7% | NCI-H226 lung 37.8% | NCI-H322M lung 15.3% | HOP-62 NSCLC 18.5% | NCI-H460 lung 10.8% | NCI-H522 lung 12.7% | A549/ATCC NSCLC 16.6% | 786-0 renal 30.5% | COLO 205 colon 29.5%

O=C(Cc1ccc(NC(=O)c2cccc(Cl)c2)cc1)NCc1ccccc1
inactive: NCI-H23 lung 73.2% | NCI-H226 lung 87% | NCI-H322M lung 73.9% | HOP-62 NSCLC 46.6% | NCI-H460 lung 28.8% | HOP-92 NSCLC 72.2% | NCI-H522 lung 55.1% | A549/ATCC NSCLC 43.9% | 786-0 renal 53.6% | COLO 205 colon 39.3%

CC(=O)O[C@H]1C[C@@H]2C(C)(C)C(=O)CC[C@@]2(C)c2ccc(C(C)C)cc21
inactive: NCI-H23 lung 102% | NCI-H226 lung 101% | NCI-H322M lung 109% | HOP-62 NSCLC 109% | NCI-H460 lung 107% | HOP-92 NSCLC 96.5% | NCI-H522 lung 98.3% | A549/ATCC NSCLC 107% | 786-0 renal 93.9% | COLO 205 colon 115%

O=C(CI)NC(=O)NC(=O)NCc1ccccc1
inactive: NCI-H23 lung 32.6% | NCI-H322M lung 86.4% | HOP-62 NSCLC 85.9% | NCI-H460 lung 102% | A549/ATCC NSCLC 92.9% | 786-0 renal 23.9%
active: NCI-H226 lung -43.6% | HOP-92 NSCLC -17.4% | NCI-H522 lung -82% | COLO 205 colon -41.4%

CN1CCN(c2ccc(NC(=O)c3cncnc3Nc3ccc(OCc4cccc(F)c4)c(Cl)c3)cc2)CC1
active: NCI-H460 lung 5.33% | COLO 205 colon 6.12%
inactive: NCI-H23 lung 78% | NCI-H226 lung 94.9% | NCI-H322M lung 81.1% | HOP-62 NSCLC 33.1% | HOP-92 NSCLC 57.1% | NCI-H522 lung 103% | A549/ATCC NSCLC 57% | 786-0 renal 56%

Cc1cn(-c2cc(NC(=O)c3cncc(C#Cc4c(N)ncc5ccc(F)cc45)c3)cc(C(F)(F)F)c2)cn1
inactive: NCI-H23 lung 25% | NCI-H226 lung 36.2% | NCI-H322M lung 65.7% | HOP-62 NSCLC 67.3% | NCI-H460 lung 49.2% | NCI-H522 lung 58.1% | A549/ATCC NSCLC 61.3% | 786-0 renal 77.1% | COLO 205 colon 11.6%
active: HOP-92 NSCLC -8.98%

CCNc1ccc(-c2nc3ccccc3n3cccc23)cc1
inactive: NCI-H23 lung 79.6% | NCI-H226 lung 68.8% | NCI-H322M lung 76.7% | HOP-62 NSCLC 83.4% | NCI-H460 lung 88.8% | HOP-92 NSCLC 63.7% | NCI-H522 lung 71.3% | A549/ATCC NSCLC 75.6% | 786-0 renal 86% | COLO 205 colon 95.2%

C=C1C(=O)O[C@H]2[C@H]1CC/C(Cn1cc(CCC)nn1)=C\CC[C@@]1(C)O[C@@H]21
active: NCI-H226 lung -37.4% | HOP-92 NSCLC -11.2% | NCI-H522 lung -70.7% | 786-0 renal 3.66% | COLO 205 colon -72.1%
inactive: NCI-H23 lung 41.1% | NCI-H322M lung 90.2% | HOP-62 NSCLC 73.9% | NCI-H460 lung 61.4% | A549/ATCC NSCLC 68.2%

Clc1ccc(-c2cc(-c3ccccc3)nc(NCCNc3ccnc4cc(Cl)ccc34)n2)cc1
active: NCI-H460 lung -51.6% | NCI-H522 lung -35.9% | 786-0 renal -90.9% | COLO 205 colon -81.2%
inactive: NCI-H23 lung 74.3% | NCI-H226 lung 78.5% | NCI-H322M lung 44.6% | HOP-62 NSCLC 81.2% | HOP-92 NSCLC 31.8% | A549/ATCC NSCLC 36.3%

C/C=C(/C)n1cnc2c(Nc3ccccn3)nc(Cl)nc21
inactive: NCI-H23 lung 102% | NCI-H226 lung 102% | NCI-H322M lung 99.3% | HOP-62 NSCLC 102% | NCI-H460 lung 103% | HOP-92 NSCLC 99.9% | NCI-H522 lung 87.1% | A549/ATCC NSCLC 104% | 786-0 renal 101% | COLO 205 colon 114%

N#C/C(=C\c1ccc(-c2cccc(C(F)(F)F)c2)o1)c1ccccc1
inactive: NCI-H23 lung 79.7% | NCI-H226 lung 77.4% | NCI-H322M lung 86% | HOP-62 NSCLC 88.1% | NCI-H460 lung 97.1% | HOP-92 NSCLC 87.5% | NCI-H522 lung 84.6% | A549/ATCC NSCLC 94.3% | 786-0 renal 99.9% | COLO 205 colon 101%

Cc1ccc(S(=O)(=O)OCCCOS(=O)(=O)c2ccc(C)cc2)cc1
inactive: NCI-H23 lung 105% | NCI-H226 lung 107% | NCI-H322M lung 92.3% | HOP-62 NSCLC 113% | NCI-H460 lung 96.5% | HOP-92 NSCLC 77.4% | NCI-H522 lung 89% | A549/ATCC NSCLC 93.4% | 786-0 renal 90.8% | COLO 205 colon 110%

COc1cccc(C(=O)NNc2nc(Cl)nc(Cl)n2)c1
inactive: NCI-H23 lung 99.1% | NCI-H226 lung 105% | NCI-H322M lung 98.5% | HOP-62 NSCLC 104% | NCI-H460 lung 107% | HOP-92 NSCLC 98.3% | NCI-H522 lung 100% | A549/ATCC NSCLC 105% | 786-0 renal 101% | COLO 205 colon 107%

CC(C)=CCNc1ncnc2c1ncn2C1OC(CO)C(O)C1O (stereo not given)
active: NCI-H23 lung -19.3% [1 mM] | NCI-H226 lung -70.3% [1 mM] | NCI-H322M lung -4.69% [1 mM] | HOP-62 NSCLC -17.3% [1 mM] | NCI-H460 lung 2.5% [1 mM] | HOP-92 NSCLC -77.2% [1 mM] | NCI-H522 lung -54.2% [1 mM] | A549/ATCC NSCLC -8.25% [1 mM] | 786-0 renal -31.4% [1 mM] | COLO 205 colon -6.05% [1 mM]

O=C(Oc1ccc(CCl)cc1)c1ccccc1
active: NCI-H23 lung -72.6% | NCI-H226 lung -97.8% | NCI-H322M lung -91.4% | HOP-62 NSCLC -79.2% | NCI-H460 lung -47.5% | HOP-92 NSCLC -89.7% | NCI-H522 lung -65.7% | A549/ATCC NSCLC -68.7% | 786-0 renal -92.5% | COLO 205 colon -72.9%
